Assay outcomes (PubChem BioAssay)
Most compounds without a hit are left out; they make up all but 21% or so of the library.
AMA1-RON2 inh = qHTS for Inhibitors of AMA1-RON; Towards Development of Antimalarial Drug Lead: Primary Screen; Plasmodium falciparum AMA1 (3D7) - RON2 peptide interaction; 360,000 compounds, 0.2% hits; Potency, µM (top dose mostly 58.2 µM), without a hit: at the highest dose activity change, negative = inhibition, usual class: inhibitors; AlphaScreen AMA1-biotinylated RON2 peptide binding;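 further: potency means the concentration at half of the fitted maximal effect; 0% = vehicle wells and -100% = peptide control; nearly all actives have a fitted effect of over 45% in size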
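AMA1 (3D7) with his tag at 25 nM final met compounds first, then biotinylated RON2 peptide at 25 nM; detection used donor plus acceptor beads, 10 µg/mL apiece, read by AlphaScreen after 30 min at room temperature.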
Pf growth 96h = Primary qHTS for delayed death inhibitors of the malarial parasite plastid, 96 hour incubation; 320,000 compounds, 6.9% hits; Potency, µM (doses to about 28.7 µM), for the others: at the top dose activity change, negative = inhibition, most hits filed as inhibitors; P. falciparum luciferase reporter growth, 96 h; further: potency means the concentration at half of the fitted maximal effect; on the % scale 0 is the no-effect control and ±100 the full control effect
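96 h incubation, 37 C, 5% CO2, of luciferase-reporter P. falciparum-infected RBCs (2% hematocrit, 0.05% parasitemia final) with test compounds; endpoint luminescence.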
Shiga inhibitor = A qHTS for Small Molecule Inhibitors of Shiga Toxin; Vero cells, Shiga toxin protein synthesis inhibition reporter; inhibition, % at 38.7 µM; 290,000 compounds, 9.2% hits; in the data active means inhibition mostly above about 28%, no sharp cut-off; inactive means mostly below about 43%; further: 0% is about no effect
CHX counter = Cycloheximide Counterscreen for Small Molecule Inhibitors of Shiga Toxin; max response, %; 300,000 compounds, 12% hits; AID 2314, 2010; cell reporter, cycloheximide protein synthesis inhibition counterscreen; in the data active means max response mostly above about 13%, no sharp cut-off; inactive means mostly below about 14%; further: read at 38.3 µM for the half of the compounds with a filed dose; 0% is about no effect
HCV inh = qHTS Assay for Inhibitors of Hepatitis C Virus (HCV); AID 651820, 2012; Huh7.5.1 HCVcc-Cre infection, luciferase reporter, 44 h; 340,000 compounds, 3.4% hits; Potency, µM (doses to about 41.8 µM), without a hit: at the top dose activity change, negative = inhibition, hits mostly inhibitors; further: potency means the concentration at half of the fitted maximal effect; on the % scale 0 is the no-effect control and ±100 the full control effect
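Whole-lifecycle infectious HCVcc-Cre system; cells 1,000/well, compound then virus (~0.5 moi) added 4 h after plating, 44 h culture. Luciferase read 15 sec following 15 min substrate incubation, room temp.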
Pf growth 48h = Primary qHTS for delayed death inhibitors of the malarial parasite plastid, 48 hour incubation. Potency, µM (top dose mostly 28.7 µM), inactives show at the top dose activity change, negative = inhibition, most hits filed as inhibitors. 310,000 compounds, 5.9% hits. P. falciparum luciferase growth in erythrocytes, 48 h; further: potency means the concentration at half of the fitted maximal effect; on the % scale 0 is the no-effect control and ±100 the full control effect
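Here the parasites carry a stable luciferase gene and grow inside erythrocytes in Albumax-based RPMI medium with compound for one erythrocytic cycle. Activity is scored as loss of luminescent signal.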
The depositor's hits bear a star; ? = inconclusive; / = no result shown; + = active, no number; [ ] = remark or other dose. Unless noted, the call rests on the fitted dose curve; in most records, active means well fitted curve in the direction sought with a large enough effect; inconclusive means small, poorly fitted or top-dose-only effect, or another doubt; inactive means no such curve, though single readings can be large; an effect the other way counts as inactive or inconclusive.

SMILES | AMA1-RON2 inh | Pf growth 96h | Shiga inhibitor | CHX counter | HCV inh | Pf growth 48h
O=C(Nc1ccc2ccccc2n1)Nc1cccs1 | -1.9% | 34.5% | 31.0 | -0.8 | 10.8% | 19.0%
O=c1[nH]nc(-c2ccc[nH]2)[nH]1 | 6.0% | / | / | / | / | /
COc1ccc2cc3cc(C(=O)N(C)C4CCCCC4)oc3nc2c1 | 4.0% | ? | 77.5* | 29.8* | ? | -6.9%
Cc1ccc(N(C(=O)c2snc(C(N)=O)c2N)C(C(=O)NCCC(C)C)c2ccco2)cc1 (configuration not stated) | -6.7% | ? | -14.1 | -1.0 | 31.6µM* | -25.5%
O=C(Oc1c(Br)cc(Br)c2cccnc12)N1CCCCC1 | 0.0% | ? | 24.0 | 32.0* | ? | -14.1%
COC(=O)CCCC1=CC2=CC(=O)C(C)(OC(=O)c3cccs3)C(=O)C2=CN1c1ccc(OC)cc1 (configuration not stated) | -9.2% | 13.1µM* | 13.2 | -1.0 | 17.4% | 6.57µM*
CCCCN(CCCC)CCCNC(=O)Cn1cc2c(n1)-c1c(oc(C(=O)N3CCCC3)c1C)CC2 | 4.1% | ? | -9.3 | -0.9 | -5.3% | 11.7µM*
C[C@H](CO)N1C[C@H](C)[C@@H](CN(C)S(=O)(=O)c2ccccc2)Oc2c(NC(=O)Nc3ccc4c(c3)OCO4)cccc2C1=O | 0.0% | / | / | / | -7.1% | /
CCN(CC)CCOc1ccc2c(c1)C(=NO)c1cc(OCCN(CC)CC)ccc1-2 | -4.0% | 1.85µM* | -20.5 | -1.3 | 10µM* | 6.57µM*
O=C(COC(=O)CNC(=O)c1ccccc1)NC12CC3CC(CC(C3)C1)C2 | -3.9% | / | / | / | / | /
O=C(NC(=S)Nc1cccc([N+](=O)[O-])c1)c1ccco1 | 5.6% | 8.28µM* | -9.7 | 6.2 | 6.5% | 56.2%
CCN1CCN(c2c(Cl)cccc2NC(=O)c2cc3ccccc3o2)CC1 | -16.1% | / | / | / | ? | /
CCCCN1C(=O)/C(=C2\SC(N3CCCCC3)=NC2=O)c2ccccc21 | -18.2% | 166.1% | 56.9* | 26.5* | ? | 87.9%
COC(=O)C[C@@H]1C[C@@H]2c3cc(NS(=O)(=O)c4ccccc4)ccc3O[C@@H]2[C@@H](CO)O1 | 6.5% | / | / | / | / | /
CC(NS(=O)(=O)c1ccc(OCC(=O)NCc2ccccn2)cc1)c1ccccc1 (configuration not stated) | -0.1% | -7.3% | -6.9 | 1.6 | 14.5% | -5.9%
O=C(NC1CCCC1)C(c1cccnc1)N(C(=O)c1csnn1)c1ccc(F)cc1 (configuration not stated) | -1.2% | ? | 20.0 | 2.8 | 10.7% | ?
CN(C(=O)CN1C(=O)C2C3CC(C(Br)C3Br)C2C1=O)C1CCCCC1 (configuration not stated) | -9.3% | 1.0% | -4.1 | -4.0 | 34.1% | 5.86µM*
COc1ccccc1Oc1ccc(NC(=O)c2ccccc2)cc1 | -14.1% | 0.0% | 46.6 | 28.4* | -8.0% | 5.7%
COc1cccc(CNC(=O)Cn2c(=O)c3cccn3c3ccccc32)c1 | -3.2% | -1.9% | 1.6 | -3.1 | -0.6% | -16.3%
COCCCN(C(=O)CCOc1ccc(C(C)(C)C)cc1)c1c(N)n(Cc2ccccc2)c(=O)[nH]c1=O | 0.1% | ? | / | / | -21.8% | 13.1µM*
COc1ccccc1CNC(=O)C1CCC(CNc2c(N3CCC(C)CC3)c(=O)c2=O)CC1 (configuration not stated) | -2.2% | 0.0% | 3.2 | 1.7 | 15.1% | 0.0%
COc1ccc2c3c(n(C(=O)OC(C)(C)C)c2c1)C1CC=C(COC(C)=O)CN1CC3 (configuration not stated) | -22.8% | / | / | / | / | /
COc1ccc(NC(=O)c2cc3n(n2)C(C(F)(F)F)CC(c2ccco2)N3)cc1 (configuration not stated) | -1.7% | 24.6% | -3.5 | 0.9 | ? | ?
CCOC(=O)C(NC(=O)c1ccccc1)=C(C)C | 1.6% | -6.1% | 16.0 | 0.2 | 0.8% | /
O=C1NC(=O)/C(=C/c2cccc3ccccc23)S1 | 11.6% | -15.3% | 16.0 | 16.7* | 7.2% | 0.7%
SMILES | AMA1-RON2 inh | Pf growth 96h | Shiga inhibitor | CHX counter | HCV inh | Pf growth 48h
CCC1=C(OC(=O)N(CC)CC)N2C(=O)OC(=NCc3ccccc3)[C@]2(C)[C@H]2C1=CC[C@H]1C(=O)NC(=O)[C@H]12 | 0.3% | -3.7% | -13.0 | -4.5 | 57.0%[8.37 µM] | ?
c1ccc2c(CCNc3ncnc4nc[nH]c34)cccc2c1 | -3.9% | 22.6% | + | 31.3* | 11.2µM* | 33.3%
CCOC(=O)c1c(N)sc2c(OCC)c(Br)ccc12 | -5.5% | 430.7% | 24.9 | 1.7 | 10µM* | -21.0%
CC(C)(C)C(=O)Nc1sc2c(c1-c1nc3ccccc3[nH]1)CCCC2 | 15.9% | ? | 16.1 | 11.8 | ? | 9.28µM*
CCn1c(CC(=O)Nc2ccccc2F)nnc1SCC(=O)NC1=NCCS1 | 0.0% | / | / | / | / | /
COC(=O)CN(C(=O)CSc1nnc(-c2cccc(OC)c2)o1)c1ccc(OC)cc1 | -4.9% | 17.8% | 14.4 | -1.0 | 4.5% | 0.5%
Cc1ncc(CO)c2cc(C(=O)Nc3ccccc3Cl)c(=Nc3cccc(C(N)=O)c3)oc12 | -7.8% | -4.8% | -3.8 | -3.9 | ? | 39.5%
Cc1ccc(NC(=O)c2cc(N3C(=O)C4CC=CCC4C3=O)ccc2N2CCCCC2)cc1 (configuration not stated) | -2.6% | 14.7µM* | -2.7 | -2.8 | ? | 4.6%
COc1ccccc1/C=N/NC(=O)CC(=O)NCCc1ccccc1 | -23.8% | / | / | / | -6.3% | /
COC(=O)[C@]12CCCCC=C1N(Cc1ccc3c(c1)OCO3)C(=O)[C@H](CC(=O)NCc1cccc3ccccc13)C2 | -18.1% | / | / | / | / | /
CCn1cc(C(=O)N(C)CC(OC)OC)c(=O)c2cc(S(=O)(=O)N3CCOCC3)ccc21 | 22.4% | 6.57µM* | -2.9 | -1.6 | 14.7% | 15.9%
CC(C)Cc1ccc(-c2cc3nc(NCCCn4ccnc4)ccn3n2)cc1 | 42.8% | / | / | / | / | /
c1ccc(Nc2ccnc(Nc3ccccc3)n2)cc1 | 0.0% | -7.0% | 99.9* | 52.9* | ? | -18.3%
Cc1cc([N+](=O)[O-])nn1CC(=O)N/N=C/c1ccccc1F | 5.0% | 5.1% | 11.1 | -1.4 | 6.4% | -10.6%
